Where “and” joins values, the source holds several entries; their conditions need not be identical. Equal entries are not always repeated. Hit rate of the full screen: of about 5,500 compounds, about 2,000 (36%) were called active. Not shown: some 18% with an inconclusive outcome. Rule as the data show it: active = normalized growth mostly below about 0.91 (no sharp cut-off); inconclusive = no clear call, values can overlap the other calls; inactive = mostly above about 0.92. Some of the results follow. Some structures have more than one record in an assay (separate samples or runs), and their calls can disagree.
Experiment: chemical genetic growth profiling, strain panel (AID 1159580);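 also: tested at 20 µM; growth read once vehicle control cultures reached saturation at 30 °C; 1 = growth at the plate median or of vehicle wells; lower values mean less growth of the strain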
Details: growth OD

Oc1ccc(O)cc1
normalized growth (S. cerevisiae deletion strains, locus YAL013W, strain DEP1, stronger effect = lower value): 0.989 (inactive) and 0.9 (active)
normalized growth (S. cerevisiae deletion strains, locus YAL040C, strain CLN3, stronger effect = lower value): 1.1 (inactive)
normalized growth (S. cerevisiae deletion strains, locus YBR021W, strain FUR4, stronger effect = lower value): 0.688 (active)
normalized growth (S. cerevisiae deletion strains, locus YBR229C, strain ROT2, stronger effect = lower value): 1.02 (inactive)
normalized growth (S. cerevisiae deletion strains, locus YCL029C, strain bik1, stronger effect = lower value): 1.04 (inactive)
normalized growth (S. cerevisiae deletion strains, locus YCL061C, strain MRC1 (second series), stronger effect = lower value): 0.978 (inactive)
normalized growth (S. cerevisiae deletion strains, locus YDL035C, strain GPR1, stronger effect = lower value): 0.9 (inactive)
normalized growth (S. cerevisiae deletion strains, locus YDL074C, strain BRE1, stronger effect = lower value): 0.96 (inactive)
normalized growth (S. cerevisiae deletion strains, locus YDL101C, strain DUN1, stronger effect = lower value): 1.02 (inactive)
normalized growth (S. cerevisiae deletion strains, locus YDL134C, strain PPH21, stronger effect = lower value): 0.987 (inactive)
normalized growth (S. cerevisiae deletion strains, locus YDL185W, strain tfp1, stronger effect = lower value): 1.01 (inactive)
normalized growth (S. cerevisiae deletion strains, locus YDL192W, strain arf1, stronger effect = lower value): 1.02 (inactive)
normalized growth (S. cerevisiae deletion strains, locus YDR101C, strain arx1, stronger effect = lower value): 1.03 (inactive)
normalized growth (S. cerevisiae deletion strains, locus YDR150W, strain NUM1, stronger effect = lower value): 1.01 (inactive) and 0.953 (inactive)
normalized growth (S. cerevisiae deletion strains, locus YDR162C, strain NBP2, stronger effect = lower value): 0.987 (inactive)
normalized growth (S. cerevisiae deletion strains, locus YDR318W, strain mcm21, stronger effect = lower value): 1 (inactive)
normalized growth (S. cerevisiae deletion strains, locus YDR363W, strain ESC2, stronger effect = lower value): 0.997 (inactive)
normalized growth (S. cerevisiae deletion strains, locus YDR388W, stronger effect = lower value): 0.999 (inactive)
normalized growth (S. cerevisiae deletion strains, locus YDR502C, strain sam2, stronger effect = lower value): 1.02 (inactive)
normalized growth (S. cerevisiae deletion strains, locus YEL061C, strain CIN8, stronger effect = lower value): 1.02 (inactive)
normalized growth (S. cerevisiae deletion strains, locus YER002W, strain NOP16, stronger effect = lower value): 1 (inactive)
normalized growth (S. cerevisiae deletion strains, locus YER110C, stronger effect = lower value): 1.04 (inactive)
normalized growth (S. cerevisiae deletion strains, locus YER155C, strain BEM2, stronger effect = lower value): 1.02 (inactive)
normalized growth (S. cerevisiae deletion strains, locus YER167W, strain BCK2, stronger effect = lower value): 0.926 (inactive)
normalized growth (S. cerevisiae deletion strains, locus YGL078C, strain dbp3, stronger effect = lower value): 1.03 (inactive)
normalized growth (S. cerevisiae deletion strains, locus YGL086W, strain mad1, stronger effect = lower value): 0.985 (inactive)
normalized growth (S. cerevisiae deletion strains, locus YGL248W, strain PDE1, stronger effect = lower value): 0.975 (inactive)
normalized growth (S. cerevisiae deletion strains, locus YGR078C, strain PAC10, stronger effect = lower value): 0.858 (inactive) and 1.01 (inactive)
normalized growth (S. cerevisiae deletion strains, locus YGR135W, strain pre9, stronger effect = lower value): 0.964 (inactive)
normalized growth (S. cerevisiae deletion strains, locus YGR229C, strain SMI1, stronger effect = lower value): 0.637 (active)
normalized growth (S. cerevisiae deletion strains, locus YGR252W, strain gcn5, stronger effect = lower value): 0.765 (active)
normalized growth (S. cerevisiae deletion strains, locus YHR030C, strain SLT2, stronger effect = lower value): 1 (inactive) and 1.03 (inactive)
normalized growth (S. cerevisiae deletion strains, locus YHR079C, strain IRE1 (second series), stronger effect = lower value): 1 (inactive)
normalized growth (S. cerevisiae deletion strains, locus YHR079C, strain IRE1, stronger effect = lower value): 1.05 (inactive)
normalized growth (S. cerevisiae deletion strains, locus YHR094C, strain hxt1, stronger effect = lower value): 1.01 (inactive)
normalized growth (S. cerevisiae deletion strains, locus YHR129C, strain ARP1, stronger effect = lower value): 1.01 (inactive)
normalized growth (S. cerevisiae deletion strains, locus YHR200W, strain rpn10, stronger effect = lower value): 1 (inactive)
normalized growth (S. cerevisiae deletion strains, locus YIL066C, strain RNR3, stronger effect = lower value): 0.993 (inactive)
normalized growth (S. cerevisiae deletion strains, locus YIL073C, strain SPO22, stronger effect = lower value): 0.82 (inactive)
normalized growth (S. cerevisiae deletion strains, locus YIL125W, strain kgd1, stronger effect = lower value): 1.03 (inactive)
normalized growth (S. cerevisiae deletion strains, locus YIR030C, strain dcg1, stronger effect = lower value): 1.06 (inactive)
normalized growth (S. cerevisiae deletion strains, locus YJL095W, strain BCK1, stronger effect = lower value): 0.968 (inactive) and 1.01 (inactive)
normalized growth (S. cerevisiae deletion strains, locus YJL134W, strain LCB3, stronger effect = lower value): 1.02 (inactive)
normalized growth (S. cerevisiae deletion strains, locus YJL168C, strain set2, stronger effect = lower value): 1.02 (inactive)
normalized growth (S. cerevisiae deletion strains, locus YJL187C, strain SWE1 (second series), stronger effect = lower value): 1.01 (inactive)
normalized growth (S. cerevisiae deletion strains, locus YJR043C, strain POL32, stronger effect = lower value): 0.86 (inactive)
normalized growth (S. cerevisiae deletion strains, locus YJR066W, strain TOR1, stronger effect = lower value): 1.02 (inactive)
normalized growth (S. cerevisiae deletion strains, locus YJR075W, strain HOC1, stronger effect = lower value): 0.951 (inactive)
normalized growth (S. cerevisiae deletion strains, locus YKL009W, strain mrt4, stronger effect = lower value): 1.03 (inactive)
normalized growth (S. cerevisiae deletion strains, locus YKL068W, stronger effect = lower value): 1.01 (inactive)
normalized growth (S. cerevisiae deletion strains, locus YKL085W, strain MDH1 (second series), stronger effect = lower value): 1.02 (inactive)
normalized growth (S. cerevisiae deletion strains, locus YKL085W, strain MDH1, stronger effect = lower value): 1.02 (inactive)
normalized growth (S. cerevisiae deletion strains, locus YKL190W, strain CNB1, stronger effect = lower value): 1 (inactive)
normalized growth (S. cerevisiae deletion strains, locus YKR001C, strain vps1, stronger effect = lower value): 0.927 (inactive)
normalized growth (S. cerevisiae deletion strains, locus YLR039C, strain RIC1, stronger effect = lower value): 0.904 (inactive)
normalized growth (S. cerevisiae deletion strains, locus YLR058C, strain SHM2, stronger effect = lower value): 1.01 (inactive)
normalized growth (S. cerevisiae deletion strains, locus YLR102C, strain apc9, stronger effect = lower value): 1.03 (inactive)
normalized growth (S. cerevisiae deletion strains, locus YLR113W, strain HOG1, stronger effect = lower value): 1.04 (inactive)
normalized growth (S. cerevisiae deletion strains, locus YLR262C, strain YPT6, stronger effect = lower value): 0.843 (inactive)
normalized growth (S. cerevisiae deletion strains, locus YLR268W, strain sec22, stronger effect = lower value): 0.98 (inactive)
normalized growth (S. cerevisiae deletion strains, locus YLR330W, strain CHS5, stronger effect = lower value): 1.01 (inactive)
normalized growth (S. cerevisiae deletion strains, locus YLR342W, strain FKS1 (second series), stronger effect = lower value): 0.801 (inactive)
normalized growth (S. cerevisiae deletion strains, locus YLR371W, strain rom2, stronger effect = lower value): 1.03 (inactive)
normalized growth (S. cerevisiae deletion strains, locus YLR418C, strain cdc73, stronger effect = lower value): 0.845 (inactive)
normalized growth (S. cerevisiae deletion strains, locus YML016C, strain PPZ1, stronger effect = lower value): 1.01 (inactive)
normalized growth (S. cerevisiae deletion strains, locus YML032C, strain rad52, stronger effect = lower value): 0.937 (inactive)
normalized growth (S. cerevisiae deletion strains, locus YML124C, strain tub3, stronger effect = lower value): 1.03 (inactive)
normalized growth (S. cerevisiae deletion strains, locus YMR078C, strain ctf18, stronger effect = lower value): 1.04 (inactive)
normalized growth (S. cerevisiae deletion strains, locus YMR223W, strain ubp8, stronger effect = lower value): 0.996 (inactive)
normalized growth (S. cerevisiae deletion strains, locus YMR263W, strain SAP30, stronger effect = lower value): 0.989 (inactive)
normalized growth (S. cerevisiae deletion strains, locus YMR307W, strain GAS1, stronger effect = lower value): 0.716 (inactive) and 0.967 (inactive)
normalized growth (S. cerevisiae deletion strains, locus YNL067W, strain RPL9B, stronger effect = lower value): 0.933 (inactive)
normalized growth (S. cerevisiae deletion strains, locus YNL128W, strain TEP1, stronger effect = lower value): 1.02 (inactive)
normalized growth (S. cerevisiae deletion strains, locus YNL153C, strain GIM3, stronger effect = lower value): 0.995 (inactive)
normalized growth (S. cerevisiae deletion strains, locus YNL175C, strain NOP13, stronger effect = lower value): 1 (inactive)
normalized growth (S. cerevisiae deletion strains, locus YNL183C, strain NPR1, stronger effect = lower value): 1.03 (inactive)
normalized growth (S. cerevisiae deletion strains, locus YNL197C, strain WHI3, stronger effect = lower value): 1.01 (inactive)
normalized growth (S. cerevisiae deletion strains, locus YNL224C, strain SQS1, stronger effect = lower value): 1.02 (inactive)
normalized growth (S. cerevisiae deletion strains, locus YNL233W, strain BNI4, stronger effect = lower value): 0.985 (inactive)
normalized growth (S. cerevisiae deletion strains, locus YNL250W, strain rad50, stronger effect = lower value): 1.03 (inactive)
normalized growth (S. cerevisiae deletion strains, locus YNL271C, strain bni1, stronger effect = lower value): 1.05 (inactive)
normalized growth (S. cerevisiae deletion strains, locus YNL298W, strain CLA4, stronger effect = lower value): 1.04 (inactive)
normalized growth (S. cerevisiae deletion strains, locus YNL307C, strain MCK1, stronger effect = lower value): 0.794 (active)
normalized growth (S. cerevisiae deletion strains, locus YNL322C, strain KRE1, stronger effect = lower value): 1.02 (inactive)
normalized growth (S. cerevisiae deletion strains, locus YNR052C, strain pop2, stronger effect = lower value): 1.04 (inactive)
normalized growth (S. cerevisiae deletion strains, locus YOL006C, strain TOP1, stronger effect = lower value): 0.636 (inactive)
normalized growth (S. cerevisiae deletion strains, locus YOL012C, strain htz1): 0.667 (inactive)
normalized growth (S. cerevisiae deletion strains, locus YOL147C, strain pex11, stronger effect = lower value): 1.03 (inactive)
normalized growth (S. cerevisiae deletion strains, locus YOR061W, strain CKA2, stronger effect = lower value): 1.01 (inactive)
normalized growth (S. cerevisiae deletion strains, locus YOR069W, strain VPS5, stronger effect = lower value): 1.01 (inactive)
normalized growth (S. cerevisiae deletion strains, locus YOR083W, strain WHI5 (second series), stronger effect = lower value): 0.893 (inactive)
normalized growth (S. cerevisiae deletion strains, locus YOR136W, strain idh2, stronger effect = lower value): 1.03 (inactive)
normalized growth (S. cerevisiae deletion strains, locus YOR144C, strain elg1, stronger effect = lower value): 1.02 (inactive)
normalized growth (S. cerevisiae deletion strains, locus YOR184W, strain ser1, stronger effect = lower value): 0.979 (inactive)
normalized growth (S. cerevisiae deletion strains, locus YOR231W, strain MKK1, stronger effect = lower value): 1.06 (inactive)
normalized growth (S. cerevisiae deletion strains, locus YOR316C, strain cot1, stronger effect = lower value): 1.03 (inactive)
normalized growth (S. cerevisiae deletion strains, locus YPL055C, strain LGE1, stronger effect = lower value): 0.851 (inactive)
normalized growth (S. cerevisiae deletion strains, locus YPL241C, strain CIN2, stronger effect = lower value): 1.01 (inactive) and 1 (inactive)
normalized growth (S. cerevisiae deletion strains, locus YPL256C, strain CLN2, stronger effect = lower value): 1.08 (inactive)
normalized growth (S. cerevisiae deletion strains, locus YPR119W, strain clb2, stronger effect = lower value): 1.04 (inactive)
normalized growth (S. cerevisiae deletion strains, locus YPR141C, strain kar3, stronger effect = lower value): 1.03 (inactive)
normalized growth (S. cerevisiae deletion strains, locus YPR163C, strain tif3, stronger effect = lower value): 1 (inactive)
normalized growth (S. cerevisiae deletion strains, locus YPR167C, strain met16, stronger effect = lower value): 1.02 (inactive)
normalized growth (S. cerevisiae deletion strains, strain wtn01, stronger effect = lower value): 0.999 (inactive)
normalized growth (S. cerevisiae strains, strain wild type, stronger effect = lower value): 1.01 (inactive)
